Screens from PubChem BioAssay.
L3MBTL1 inh: blocks human L3MBTL1; AlphaScreen L3MBTL1–H3K9me1 peptide binding; Q9Y468; 0.66% of 230,000 active; Potency, µM (doses to about 57.1 µM), for the others: at the top dose activity, negative = inhibition, most hits filed as inhibitors; further: on the % scale 0 is the no-effect control and ±100 the full control effect; nearly all actives have a fitted effect of over 60% in size
Target sequence (Q9Y468 whole entry, looked up): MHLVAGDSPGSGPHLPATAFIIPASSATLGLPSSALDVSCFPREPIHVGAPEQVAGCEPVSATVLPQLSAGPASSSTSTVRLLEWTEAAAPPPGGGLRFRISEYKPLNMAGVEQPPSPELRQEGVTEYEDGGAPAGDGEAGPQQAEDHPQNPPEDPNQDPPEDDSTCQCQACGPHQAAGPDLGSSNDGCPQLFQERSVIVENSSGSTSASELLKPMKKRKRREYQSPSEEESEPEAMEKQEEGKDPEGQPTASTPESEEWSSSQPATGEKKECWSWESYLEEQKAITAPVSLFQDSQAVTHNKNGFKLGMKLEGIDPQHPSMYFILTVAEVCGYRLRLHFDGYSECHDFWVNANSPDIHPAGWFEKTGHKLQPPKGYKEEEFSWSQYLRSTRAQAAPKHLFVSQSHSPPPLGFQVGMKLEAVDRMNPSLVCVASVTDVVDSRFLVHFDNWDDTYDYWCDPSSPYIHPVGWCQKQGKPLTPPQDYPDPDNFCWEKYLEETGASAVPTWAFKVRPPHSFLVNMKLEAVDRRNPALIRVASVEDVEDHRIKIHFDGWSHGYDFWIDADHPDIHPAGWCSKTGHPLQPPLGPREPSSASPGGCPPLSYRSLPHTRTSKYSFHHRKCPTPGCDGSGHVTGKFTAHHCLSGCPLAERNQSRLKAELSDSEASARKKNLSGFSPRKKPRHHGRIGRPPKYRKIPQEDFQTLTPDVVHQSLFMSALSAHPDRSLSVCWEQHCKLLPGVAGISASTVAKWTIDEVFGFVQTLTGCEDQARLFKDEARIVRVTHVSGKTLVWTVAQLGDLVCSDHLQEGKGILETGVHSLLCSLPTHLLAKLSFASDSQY
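Displacement of a biotinylated histone H3(1-15) peptide monomethylated at Lys9 (75 nM) from L3MBTL1 (50 nM) was measured by AlphaScreen after a 30 min room-temperature compound incubation; cefsulodin titration served as intraplate control.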
BAZ2B inh: BAZ2B (human) inhibition; AlphaScreen BAZ2B-H3K14Ac peptide displacement; Potency, µM (top dose mostly 114 µM), inactives show at the highest dose activity change, negative = inhibition, most hits filed as inhibitors; 4.4% of 360,000 active; AID 504333; further: on the % scale 0 is the no-effect control and ±100 the full control effect; nearly all actives have a fitted effect of over 60% in size
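Inhibition is scored as reduced AlphaScreen emission. The BAZ2B/b-H3(5-23)K14Ac complex (50 nM each) in PBS pH 7.4, 0.01% Tween-20 meets compound (up to 110 uM) for 30 min at RT before bead addition.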
Sfp PPTase inh: blocks B. subtilis Sfp PPTase activity | Q9F4F7 | Biochemical Sfp PPTase activity, qHTS | Potency, µM, inactives show largest response in the series, negative = inhibition, usual class: inhibitors | 3.5% of 310,000 active | AID 1490;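 further: the enzyme is Sfp with the accession as filed and its product quenches rhodamine fluorescence; 0% = enzyme reaction without inhibitor and -100% = no enzyme wells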
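Fluorescence-quenching assay: 15 nM Sfp-PPTase preincubated 15 min at room temperature with compound, then 5 uM rhodamine-CoA and 12.5 uM BHQ-2-labelled YbbR peptide added. Fluorescence (ex 525/em 598 nm) read at start and after 30 min; difference gives rate.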
JMJD2A Tudor inh: blocks the human JMJD2A Tudor domain; O75164; 4.4% of 390,000 active; Potency, µM (highest dose often 114 µM), without a hit: at the highest dose activity change, negative = inhibition, actives largely listed as inhibitors; AlphaScreen JMJD2A-Tudor / H3K4me3 peptide binding; further: on the % scale 0 is the no-effect control and ±100 the full control effect; nearly all actives have a fitted effect of over 50% in size
G9a inh: G9a (human) methyltransferase inhibition; Q96KQ7; G9a H3K9 monomethylation, AlphaScreen, 2 h; Potency, µM (highest dose often 102 µM), inactives show at the top dose activity, negative = inhibition, hits mostly inhibitors; 8.8% of 350,000 active; AID 504332; further: on the % scale 0 is the no-effect control and ±100 the full control effect; nearly all actives have a fitted effect of over 75% in size
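Signal arises when biotinylated H3K9 peptide, once monomethylated, bridges streptavidin donor and antibody-captured acceptor beads. Enzyme at 20 nM was preincubated 15 min with test compounds; peptide 500 nM and SAM 20 uM then reacted for 2 h.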
HP1b binding inh: HP1-beta chromodomain-methylated histone interaction inhibition; P83916; AlphaScreen HP1-beta / biotin-H3K9me3 peptide binding; Potency, µM (series often up to 114 µM), for the others: at the highest dose activity change, negative = inhibition, hits mostly inhibitors; 0.56% of 390,000 active; AID 540317; further: nearly all actives have a fitted effect of over 70% in size
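Compound inhibition of the preformed complex between 50 nM HP1-beta and 50 nM biotinylated H3K9me3 peptide was read by AlphaScreen. Buffer was PBS pH 7.4 with 0.01% Tween-20. Incubations ran 30 min at room temperature, with 10 ug/mL donor/acceptor beads.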
* hit, by the source's call; ? = inconclusive; · = not tested or not shown; [ ] = another dose, or the depositor's remark. In the library only some 12% were active in any assay of this set; here they are far more common. The call rests on the fitted dose curve; in most records, active means well fitted curve in the direction sought with a large enough effect; inconclusive means small, poorly fitted or top-dose-only effect, or another doubt; inactive means no such curve, though single readings can be large; an effect the other way counts as inactive or inconclusive. Potency means the concentration at half of the fitted maximal effect.

SMILES	L3MBTL1 inh	BAZ2B inh	Sfp PPTase inh	JMJD2A Tudor inh	G9a inh	HP1b binding inh
O=C(NC[C@H](O)c1ccccc1)c1ccccc1	·	·	14%	·	·	·
COc1ccc(C(=O)Nc2nc3ccccc3n2CCOc2ccc(Cl)cc2)cc1	·	7%	·	-6%	40%[59 µM]	48%
Cc1ccc(C)c(C(=O)COC(=O)Cn2c(C)csc2=O)c1	·	-9%	-4%	-8%	79µM*	17%
O=S1(=O)Nc2c(cc(Cl)c3ccc(Cl)nc23)-c2ccccc21	·	·	·	40µM*	·	?
COc1ccc(CNC(=O)Cn2c(SCC(=O)Nc3ccc(OC)cc3)nc3ccccc32)cc1	·	-1%	·	1%	7%[12.7 µM]	?
CSc1nsc(SCC(=O)Nc2nc3ccccc3s2)n1	3%	3%	3%	-17%	5%[59 µM]	29%
COC(=O)C(NNc1ccc(F)cc1)(NC(=O)c1ccccc1)C(F)(F)F (stereo not given)	-3%	-4%	7%	-17%	25µM*	24%
Cc1c(C(=O)NCc2ccccc2)sc2nc3n(c(=O)c12)CCCCC3	·	?	·	?	10µM*	33%
O=C(Nc1ccc(-c2ccc([N+](=O)[O-])cc2)cc1)c1ccccc1F	4%	-11%	-9%	-6%	50µM*	22%
CCc1ccc(OC(C)c2nnc(SCC(=O)Nc3ncccc3C)n2C)cc1 (stereo not given)	-5%	-26%	3%	?	11µM*	19%
COc1ccc(CCNC(=O)CSC(=O)c2ccccc2)cc1OC	6%	-15%	45µM*	-13%	18µM*	-22%
Cc1[nH][nH]c(=O)c1C(c1cc([N+](=O)[O-])ccc1O)c1c(C)[nH][nH]c1=O	1%	-4%	-17%	-12%	22%	11%
O=C1c2ccccc2C(Nc2ccc3c(c2)OCO3)N1Cc1ccc2c(c1)OCO2 (stereo not given)	?	20µM*	?	45µM*	40µM*	?
COc1cc2oc(=O)c(CC(=O)NCCc3ccccc3)c(C)c2cc1Cl	·	-9%	·	-12%	-4%[59 µM]	43%
COc1ccc(S(=O)(=O)N(CC(=O)N2CCN(c3ccccc3OC)CC2)c2ccccc2)cc1	-20%	-35%	-4%	-27%	?	6%
Cc1cc(C)nc(Nc2ccc(N3CCOCC3)cc2)n1	-12%	-38%	-29%	-19%	50µM*	1%
Cc1ccc(C(=O)NCC(=O)OC(C)C(=O)Nc2ccc(N(C)C)cc2)cc1C (stereo not given)	·	?	7%	?	25µM*	?
NC(=O)C1(N2CCCCC2)CCN(C(=S)Nc2ccccc2)CC1	2%	13%	-4%	-6%	3%[59 µM]	39%
O=C(CSc1ncnc2nc[nH]c12)c1ccc([N+](=O)[O-])cc1	2%	79µM*	45µM*	-32%	·	15%
COc1ccc2c(c1)c(/C=N/Nc1ccc(C(=O)O)cc1)c(C)n2C	·	?	-6%	?	8.9µM*	-4%[57 µM]
CCN(CCCNC(=O)c1cc2c(Cl)nc3ccccc3c2s1)Cc1ccccc1	·	?	·	?	-37%[59 µM]	5%
COc1cccc(C(c2sc3ncnn3c2O)N2CCN(C(=O)c3ccco3)CC2)c1 (stereo not given)	40%	7%	16%	-10%	1%[59 µM]	21%
CCCCCCCC1=CC2=C(Cl)C(=O)C(C)(OC(C)=O)C(=O)C2=CN1C (stereo not given)	·	·	-3%	·	·	·
CC(=O)N1CCC2(CCCN(Cc3cc(C(F)(F)F)cc(C(F)(F)F)c3)C2)CC1	·	·	3%	·	-14%[12.7 µM]	·
N#Cc1nc(-c2ccc(OCc3ccc(Cl)cc3)cc2)oc1N1CCCC1	·	·	·	1%[57.1 µM]	·	22%[57 µM]
SMILES	L3MBTL1 inh	BAZ2B inh	Sfp PPTase inh	JMJD2A Tudor inh	G9a inh	HP1b binding inh
COCCCN1C(=O)C(=O)/C(=C(/O)c2ccc(S(=O)(=O)N3CCOCC3)cc2)C1c1ccc(OC)cc1 (stereo not given)	·	-32%	5%	2%	40µM*	35%
O=C(CCc1nc(-c2cccs2)no1)Nc1cccc([N+](=O)[O-])c1	·	-23%	·	-17%	-26%[59 µM]	22%
Cc1ccc(-n2c(=O)[nH]c3c(C(N)=O)nc(-c4ccc(C)o4)nc32)cc1	-3%	2%	45µM*	?	?	20%
CCN1CCN(CC(=O)Nc2c(OC)cccc2OC)CC1	·	18µM*	79µM*	5µM*	40µM*	45µM*
CCCCN(CC)CCNC(=O)Cn1c(=O)c2cccn2c2cccnc21	·	-7%	·	-24%	-8%[59 µM]	?
C[C@H](CO)N1C[C@H](C)[C@@H](CN(C)S(=O)(=O)c2cn(C)cn2)Oc2c(NC(=O)Nc3ccc4c(c3)OCO4)cccc2C1=O	2%	·	·	-31%	·	40%
Cc1cc(NC(=O)CN(C)CCOc2ccccc2)ccc1Br	·	35µM*	-29%	0.79µM*	12%	?
Cc1cc2nc(C)c(=O)n(C)c2cc1C	-3%	4%	0%	35µM*	7%[59 µM]	10%
COc1cc(-c2nn3c(-c4ccco4)nnc3s2)cc(OC)c1OC	-3%	6%	-4%	·	22%	·
CCC(CNc1cc(OC)cc2cccnc12)NC1CCCCC1 (stereo not given)	-25%	?	45µM*	56µM*	5µM*	-11%
O=C(c1cc([N+](=O)[O-])ccc1N1CCOCC1)N1CCCCC1	9%	8%	-3%	-9%	-5%[59 µM]	12%
CCN(CC)CCN(C)C1CCC(c2ccccc2)CC1 (stereo not given)	8%	56µM*	-25%	6.3µM*	8.9µM*	?
C/C(=N\Nc1nc2ccccc2[nH]1)c1ccc2c(c1)OCO2	·	?	-14%	40µM*	?	?
O=C(NCCCN1CCCCC1)c1ccc2c(c1)NC(=O)c1ccccc1S2	·	-4%[57.1 µM]	9%	-19%	50µM*	21%
Cc1ccc2c(CN3CCC(C)CC3)cc(=O)oc2c1	·	-3%	-5%	-5%	45µM*	29%
O=C(NC(=S)Nc1ccc(S(=O)(=O)Nc2nccs2)cc1)c1ccccc1	-11%	-25%	1%	-21%	?	-9%
Brc1csc(/C=N/Nc2nc3ccccc3s2)c1	-12%	1%	?	-28%	12%	15%
CCC(=O)NCCCC[C@H](NC(=O)OCc1ccccc1)C(=O)Nc1ccc2c(C)cc(=O)oc2c1	·	·	6%	·	·	·
CCCNC(=S)Nc1ccc(S(N)(=O)=O)cc1	-5%	0%	6%	-11%[57.1 µM]	2%	16%
COC(=O)CCSCc1cn2cc(Cl)ccc2n1	3%	4%	13%	-15%	40µM*	49%
